# ELG1 genotox: genotoxicity induction in ELG1-luciferase HEK293T cells; hit rate 1.3% among 330,000; Potency, µM (titrated, usually from 46 µM), inactives show at the highest dose activity change, positive = activation, actives largely listed as activators; HEK293T ELG1-luciferase reporter, luminescence, 16 h; further: % of control where 0% means no effect; nearly all actives have a fitted effect of over 60% in size
#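 Step 1: seed 2,000 HEK293T ELG1-luciferase cells per well. Step 2: add compound or DMSO, incubate 16 hr at 37 °C. Step 3: ONE-Glo, 30 min at room temperature, read luminescence.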
# SMN2 splice enh: increases expression of the SMN2 splice variant | hit rate 2.8% among 210,000 | Potency, µM (titrated, usually from 46.1 µM), inactives show top-dose activity change, positive = activation, hits mostly activators | HEK293 SMN2-luciferase splicing reporter, luminescence, 30-36 h; further: % of control where 0% means no effect; nearly all actives have a fitted effect of over 55% in size
#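 HEK293 cells carry an SMN2 […]–luciferase reporter in which exon 7 inclusion puts luciferase in frame. Cells were plated 10-12 h before compound addition, then incubated 30-36 h at 37C. ONE-Glo luminescence was read; sodium butyrate at 4.5 mM final served as control.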
# NPC1 prom act: activates the NPC1 promoter. hit rate 2.4% among 320,000. Huh7 NPC1 promoter luciferase reporter, 24 h. Potency, µM (highest dose often 9.22 µM), without a hit: top-dose activation, most hits filed as activators; further: % of control where 0% means no effect; nearly all actives have a fitted effect of over 60% in size
#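 Readout is luciferase luminescence, reflecting NPC1 promoter activation in stably transfected Huh7 cells after 24 h compound exposure at 37 °C in reduced-serum medium with 10% FBS.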
# Rab9 prom act: activators of Rab9 promoter; hit rate 2.8% among 320,000; Huh7 Rab9 promoter-luciferase reporter, luminescence, 24 h; Potency, µM (series often up to 9.22 µM), inactives show at the highest dose activation, negative = inhibition, actives largely listed as activators; AID 485297; further: % of control where 0% means no effect; nearly all actives have a fitted effect of over 60% in size
#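 Cell-based reporter: Huh7 stable for Rab9 promoter-driven luciferase, plated in reduced-serum medium with 10% FBS at 1500 cells/well, compound-treated 24 h at 37 °C, luminescence read after 10 min reagent.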
# FLuc counter: inhibits or activates purified firefly luciferase, miR-21 counter-screen; AID 588342; hit rate 6.9% among 360,000; Potency, µM (doses to about 57.5 µM), without a hit: at the highest dose activity change, negative = inhibition, hits mostly inhibitors; purified FLuc, Km substrates, luminescence inhibition;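 further: plate controls were vehicle for no effect and reference inhibitor for full effect; nearly all actives have a fitted effect of over 55% in size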
# Target sequence (P08659 whole entry, looked up): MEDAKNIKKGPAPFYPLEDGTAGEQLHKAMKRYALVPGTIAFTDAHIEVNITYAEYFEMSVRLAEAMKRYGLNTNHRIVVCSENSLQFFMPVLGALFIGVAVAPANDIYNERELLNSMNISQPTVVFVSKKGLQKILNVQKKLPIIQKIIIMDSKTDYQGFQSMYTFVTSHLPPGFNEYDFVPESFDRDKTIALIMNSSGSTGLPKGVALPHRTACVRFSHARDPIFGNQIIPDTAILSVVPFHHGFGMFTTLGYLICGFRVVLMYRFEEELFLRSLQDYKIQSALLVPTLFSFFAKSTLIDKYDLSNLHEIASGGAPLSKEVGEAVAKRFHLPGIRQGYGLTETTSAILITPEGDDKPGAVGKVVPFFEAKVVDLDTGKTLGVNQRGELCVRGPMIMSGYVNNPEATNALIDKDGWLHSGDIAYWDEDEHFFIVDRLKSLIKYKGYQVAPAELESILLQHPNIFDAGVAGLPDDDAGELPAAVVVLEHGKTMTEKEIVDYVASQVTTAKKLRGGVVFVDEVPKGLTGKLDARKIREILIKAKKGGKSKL
#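 Purified P. pyralis luciferase (10nM final) with 10uM D-luciferin and 10uM ATP (Km levels) in 50mM Tris acetate pH 7.5, 10mM Mg acetate, 0.01% Tween-20, 0.05% BSA; qHTS 6-point titration, ~60 µM downward; luminescence read.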
# * = called active by the depositor; ? = inconclusive; nt = no result shown; [ ] = another dose, or the depositor's remark. Compounds with a hit are over-represented: about 7.4% of the library has one in this group of screens. The call rests on the fitted dose curve; in most records, active means well fitted curve in the direction sought with a large enough effect; inconclusive means small, poorly fitted or top-dose-only effect, or another doubt; inactive means no such curve, though single readings can be large; an effect the other way counts as inactive or inconclusive. Potency means the concentration at half of the fitted maximal effect.
SMILES,ELG1 genotox,SMN2 splice enh,NPC1 prom act,Rab9 prom act,FLuc counter
CC1CCCC(NC(=O)c2ccc3c(c2)OCCO3)C1C (stereo not drawn),?,nt,3.98µM*,1.58µM*,13.5µM*
COc1ccc2occ(C(=O)c3ccccc3)c2c1,?,?,29.5%,?,13.5µM*
Cc1cc2c(NCCc3ccccc3)ncnc2s1,?,nt,-7.1%,-7.3%,12µM*
O=C(N/N=C/c1cn(Cc2ccccc2)c2ccccc12)c1cc(O)cc(O)c1,2.8%,nt,-3.6%,-7.0%,23.9µM*
COc1ccc(NC(=O)c2ccc(S(=O)(=O)N(C)C)cc2)cc1OC,4.6%,-2.7%,5.8%,-5.3%,-17.4%
CC(=O)NCCOc1ccc2oc3ccccc3c2c1,nt,4.9%,nt,nt,16.9µM*
Cn1cc(CNC(=O)c2ccc3nc(Cc4ccccc4F)oc3c2)cn1,?,nt,2.82µM*,?,23.9µM*
COc1ccc2oc(C(=O)C3CC3)c(N)c2c1,?,?,?,?,13.5µM*
CCCc1cc2c(OC(=O)CC)c(-c3ccc(C(=O)OCC)o3)c(=O)oc2cc1OC,-0.4%,9.4%,2.2%,-6.1%,23.9µM*
CCOC(=O)N1CCN(C(=O)CSc2nnc(COc3ccccc3)o2)CC1,-0.4%,3.98µM*,-0.5%,-0.2%,3.5%
CC(=O)NCc1ccc(C(=O)CSc2nnc(C3CC3)n2C2CC2)cc1,1.8%,nt,0.1%,10.8%,1.1%
CC(C)(CO)NC(=O)CCCOc1ccc(Cl)cc1Cl,11.2µM*,10µM*,?,?,?
Cc1cc(/C=N/NC(=O)c2ccc(O)cc2)c(C)n1C1CC1,1.5%,-0.9%,-1.5%,-4.7%,?
CCOC(=O)Cn1c(=O)n(CC2CCCO2)c2nc(-c3ccccc3)nc(C(N)=O)c21 (stereo not drawn),nt,nt,nt,nt,3.4%
Cc1nn(C(C)C(=O)NCc2cccs2)c(C)c1[N+](=O)[O-] (stereo not drawn),2.3%,-10.8%,-5.1%,6.4%,5.6%
COc1cccc(/C=N/Nc2ccc(C(=O)O)cc2)c1O,-19.1%,-81.7%,-39.4%,-34.8%,0.19µM*
COC1CCN(Cc2c(C(=O)N3CCN(C4CCCCC4)CC3)nc3ccccn23)CC1,-2.8%,nt,-0.1%,-4.3%,1.2%
O=C1CCCN1C(=O)CSc1ncnc2sccc12,-0.4%,nt,1.1%,-4.1%,?
Cc1ccc(N2C(=O)c3n[nH]c(C)c3C2c2ccc(Cl)cc2)cc1 (stereo not drawn),nt,?,nt,nt,9.53µM*
Cc1nc2ncccn2c1-c1csc(Nc2ccccc2)n1,9.9%,19.7%,2.5%,-0.2%,-16.0%
COc1ccc(C(=O)COC(=O)c2cc(-c3cccs3)nc3ccccc23)cc1,nt,-9.3%,nt,nt,2.69µM*
O=C(O)Cn1nc(-c2ccccc2)cc1-c1ccccc1,1.8%,nt,-3.7%,11.3%,-8.4%
Cc1cccc(OCc2ccc(C(=O)Nc3cc(C)on3)o2)c1,1.1%,nt,8.8%,4.8%,-1.7%
CCOc1ccccc1NC(=O)c1c(NC(=O)Cc2ccc(OC)cc2)sc2c1CCC2,nt,4.2%,nt,nt,1.6%
CC(=O)Nc1ccc(NC(=O)CSC2=NCCS2)cc1,0.6%,-9.7%,1.6%,-8.2%,-0.2%
SMILES,ELG1 genotox,SMN2 splice enh,NPC1 prom act,Rab9 prom act,FLuc counter
COCCC1CCCCN1C(=O)c1ccc2nc(Cc3ccccc3F)oc2c1 (stereo not drawn),10.3µM*,nt,1.78µM*,2.82µM*,8.49µM*
CCN(CC)S(=O)(=O)c1ccc2c(c1)N(CC(=O)NCCCN1CCN(c3cc(Cl)ccc3C)CC1)C(=O)CO2,nt,-10.2%,nt,nt,4.3%
COc1ccccc1NC1=C(C)C(=O)CC1,20.6µM*,17.8µM*,-3.5%,-5.5%,-2.4%
CCNC(=S)NNC(=O)c1cc(-c2ccc(OC)cc2)nc2ccccc12,?,7.94µM*,?,?,0.0757µM*
CCCCNc1ccc2nsnc2c1[N+](=O)[O-],16.3%,9.9%,-1.3%,-4.5%,-7.0%
O=C(N/N=C\c1cccc(F)c1)c1ccc(-c2ccccc2)cc1,1.9%,nt,18.6%,13.3%,-2.2%
CCNc1nc(NCC)nc(N/N=C/c2ccc(O)c(O)c2)n1,?,?,26.3%,?,21.3µM*
Cc1ccc(C(=O)NC2=NCCS2)cc1,?,nt,2.82µM*,3.55µM*,10.7µM*
O=C(CCl)Nc1ccccc1C(=O)c1ccccc1,-2.9%,-26.9%,1.4%,1.1%,-5.6%
O=C(c1cccc([N+](=O)[O-])c1)c1cc2ccccc2o1,-1.5%,-14.7%,9.3%,16.6%,?
Cc1c(NC(=S)N/N=C/c2ccc(Br)cc2)c(=O)n(-c2ccccc2)n1C,-0.1%,nt,-1.5%,-6.3%,1.7%
COc1ccc(OC)c2sc(N3CCCCC3)nc12,18.4µM*,?,28.8%,21.5%,19µM*
Nc1nc(-c2cc(-c3ccccc3)no2)cs1,2.06µM*,nt,1µM*,1µM*,3.01µM*
CC1(C)CCN2CCC(C)(C)c3c(O)ccc1c32,-14.0%,nt,-0.2%,-0.8%,-0.8%
Cc1ccc(NC(=O)c2cc(-c3ccc(C)o3)nc3ccccc23)cc1,5.0%,10.4%,0.7%,8.7%,?
CNc1ccccc1C(=O)OCC(=O)c1ccccc1,17.3%,?,8.6%,16.3%,7.57µM*
Clc1cncc(Cl)c1N/N=C/c1ccccc1,5.7%,nt,27.6%,-0.9%,21.3µM*
CCCCN1C(=O)CC(Nc2ccc(CC)cc2)C1=O (stereo not drawn),16.4µM*,?,12.3%,24.7%,13.5µM*
Oc1c(/C=N/Nc2cccc3cccnc23)ccc2ccccc12,?,11.2µM*,?,3.16µM*,?
CC(C)(C)C1CCc2c(sc(NC(=O)c3ccco3)c2C(N)=O)C1 (stereo not drawn),?,-60.0%,?,2.82µM*,0.426µM*
O=c1cc(OCc2ccccc2)cc[nH]1,1.3%,nt,-0.6%,1.9%,2.5%
CCN(c1ccccc1)S(=O)(=O)c1ccc(NC(=O)c2cc(=O)c3cc(C)c(C)cc3o2)cc1,nt,2.5%,nt,nt,-0.1%
Cc1ccccc1C(=O)NNC(=O)C1CCN(C(=O)Nc2ccccc2)CC1,2.0%,nt,-5.3%,-7.3%,1.4%
COc1ccc(C(=O)Nc2cc(C)on2)cc1,?,12.6µM*,2µM*,1.78µM*,6.75µM*
COc1ccc(Cl)cc1NC(=O)CN(c1cc(C)cc(C)c1)S(=O)(=O)c1c(C)n[nH]c1C,nt,-17.1%,nt,nt,3.8%
Cc1csc(NC(=O)CCc2c(C)nc3cc(-c4cccc(F)c4)nn3c2C)n1,-10.6%,-43.8%,-0.4%,-6.7%,6.3%
CC(=O)c1ccc(NC(=O)COc2ccccc2-c2nc(C)no2)cc1,nt,nt,nt,nt,-7.1%
O=C(Cc1n[nH]c(=O)c2ccccc12)OCC(=O)c1ccc(F)cc1,0.1%,nt,-2.3%,0.8%,3.7%

# Screening results as filed in PubChem.
